# Bioassay records deposited in PubChem by National Center for Advancing Translational Sciences (NCATS).
# This is a sample that favours compounds with a hit; in the whole collection about 8% have one here.
# KB-3-1 cytotox: KB-3-1 parental cell cytotoxicity | KB-3-1 viability, CellTiter-Glo ATP luminescence, 72 h | Potency, µM (highest dose often 46.1 µM), most hits filed as cytotoxic | 400,000 tested, 1.4% active | AID 1347075; note: % is set by controls: 0 for no effect and ±100 for the full control effect; nearly all actives have a fitted effect of over 60% in size
#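 Viability of parental KB-3-1 cells, measured by CellTiter-Glo luminescence, followed a 72 h incubation at 37 °C with pinned compounds in phenol-red-free DMEM containing 10% FBS.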
# SW480 rereplic: DNA re-replication induction in SW480 cells | AID 624297 | SW480 DNA re-replication, Hoechst DNA content imaging, 48 h | 340,000 tested, 1.8% active | Potency, µM (series often up to 46.1 µM), without a hit: at the highest dose re-replication activation, actives largely listed as activators; note: % of control where 0% means no effect; nearly all actives have a fitted effect of over 55% in size
#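 Per well, 250 cells were exposed to pinned compound for 48 hr. Nuclear DNA was visualised with Hoechst (40 min, 37 C) and total object intensity recorded by fluorescence scanning.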
# HT1080 IDH1KD tx: HT-1080 IDH1 knockdown cell toxicity (counter line); HT-1080 IDH1 knockdown viability, ATP luminescence, 48 h; 360,000 tested, 2% active; Potency, µM (highest dose often 46.1 µM), for inactives: top-dose activity, negative = toxicity, actives largely listed as cytotoxic;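 note: 0% = DMSO wells and -100% = cell-free medium wells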
#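 IDH1KD HT-1080 cells, 750/well, RPMI + 5% FBS; compound pinned after 2 h settling; 48 h, 37 °C; CellTiter-Glo luminescence; % activity normalised to DMSO and no-cell wells; curves fitted, classed by r2 and efficacy.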
# MCF10A rereplic: inducers of DNA re-replication in MCF 10A breast cells; MCF 10A DNA re-replication, Hoechst nuclear intensity, 48 h; 350,000 tested, 2.9% active; Potency, µM (doses to about 46.1 µM), for the others: at the top dose activity, positive = re-replication, usual class: activators; note: % of control where 0% means no effect; nearly all actives have a fitted effect of over 50% in size
# KB-V1 MDR tox: KB-V1 MDR subline cytotoxicity | Potency, µM (series often up to 46.1 µM), hits mostly cytotoxic | 400,000 tested, 3.4% active | KB-V1 MDR cells viability, CellTiter-Glo, 72 h; note: % is set by controls: 0 for no effect and ±100 for the full control effect; nearly all actives have a fitted effect of over 60% in size
#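 KB-V1, DMEM (no phenol red) + 10% FBS; cpd pin-transferred, titration series; 72 h, 37 degrees C; CellTiter-Glo, luminescence. Data normalized, curve-fit.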
# HT1080-NT tox: kills 2HG-producing HT-1080-NT fibrosarcoma cells; HT-1080-NT fibrosarcoma viability, CellTiter-Glo ATP luminescence, 48 h; AID 686970; 360,000 tested, 1.6% active; Potency, µM (series often up to 46.1 µM), for inactives: top-dose activity, negative = less viability, most hits filed as cytotoxic;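 note: NT is the 2HG producing partner of a matched IDH1 knockdown line; 0% = DMSO-treated cells and -100% = media-only wells without cells; nearly all actives have a fitted effect of over 55% in size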
#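 HT-1080-NT; 750 cells/well; 5% FBS RPMI; 48 h compound, 37 degrees C; CellTiter-Glo luminescence; curve fitting and curve-class assignment.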
# * hit, by the source's call; i = inactive; ? = inconclusive; . = no result shown; [ ] = remark or other dose. Calls come from the whole dose curve; as a rule, active = well fitted curve in the direction sought with a large enough effect; inconclusive = small, poorly fitted or top-dose-only effect, or another doubt; inactive = no such curve, though single readings can be large; an effect the other way counts as inactive or inconclusive. Potency is the fitted concentration of half-maximal effect.
SMILES,KB-3-1 cytotox,SW480 rereplic,HT1080 IDH1KD tx,MCF10A rereplic,KB-V1 MDR tox,HT1080-NT tox
NNc1nc(-c2ccccc2)cc(-c2ccccc2O)n1,?,?,12.6µM*,?,5.17µM*,?
O=C1N/C(=C\c2ccc(N3CCOCC3)c(F)c2)C(=O)N1Cc1ccccc1,i,-5.2%,18.4µM*,?,i,?
CSc1ccccc1OCc1cc(C(=O)NCCn2ccnc2C)no1,i,1.2%,15.2%,15.5%,i,3.1%
O=C(c1cccc(S(=O)(=O)N2CCOCC2)c1)N1CCCCCC1,i,-4.2%,5.4%,-2.7%,?,18.0%
Cc1ccc2nc(N3C(=O)C(O)=C(C(=O)c4cc5ccccc5o4)C3c3cccs3)sc2c1 (stereo not given),i,19.3%,-15.6%,5.8µM*,i,-1.1%
COc1ccc(-c2nc3c(=O)n(C)c(=O)nc-3n(C)n2)cc1,0.651µM*,.,.,.,4.61µM*,.
NNc1nnc2c3cc(F)ccc3n(CCc3ccccc3)c2n1,23.1µM*,4.11µM*,?,?,?,?
Cc1ccc(NC(=O)c2ccc(OC(=O)c3ccco3)cc2)cc1,i,?,-18.9%,20.6µM*,i,4.0%
Cc1ccc(C2=NN(C(=O)CCl)C(c3cccs3)C2)o1 (stereo not given),?,5.8µM*,2.31µM*,?,?,4.61µM*
N#Cc1c(-c2ccccc2)c(-c2ccccc2)nn(CC(=O)NNC(=O)Nc2ccccc2)c1=O,5.8µM*,2.91µM*,3.26µM*,0.651µM*,i,2.31µM*
O=C(NCCc1nc2ccccc2n1Cc1ccccc1)c1ccco1,i,.,.,.,i,.
CCOC(=O)c1ccccc1NC(=O)COC(=O)CCNS(=O)(=O)c1cccs1,i,-5.2%,24.2%,-2.4%,i,11.7%
COc1ccc(C2c3ccc4ccccc4c3Oc3ncn(CCCN(C)C)c(=N)c32)cc1 (stereo not given),?,11.6µM*,?,20.6µM*,?,18.4µM*
CCC1=NN(C(=O)c2ccc(C)cc2)C(O)(c2ccc(Br)cc2)C1 (stereo not given),i,-2.6%,-25.8%,18.1%,20.6µM*,-19.5%
COc1cc(CC(=O)N2CCc3ccccc32)cc(OC)c1OC,i,1.9%,-14.3%,2.0%,?,-3.1%
COc1cc(C(=O)NC2CCN(C)CC2)ccc1Nc1ncc2c(n1)N(C1CCCCC1)CCC(=O)N2C,?,1.46µM*,4.61µM*,0.651µM*,i,?
CC(C)(C)C(=O)NC(Nc1cccc2cccnc12)C(Cl)(Cl)Cl (stereo not given),i,23.1µM*,-26.4%,20.6µM*,?,-26.5%
CCN1C(=O)CC(C(C)C)N(C2CCCC2)c2nc(Nc3ccc(C(=O)NC4CCN(C)CC4)cc3OC)ncc21 (stereo not given),?,0.8%[9.22 µM],-21.9%,?,?,-22.2%
CCNc1nc2c(c(=O)n(C)c(=O)n2C)n1CCCc1ccccc1,?,23.1µM*,-14.9%,?,?,-26.5%
CCc1nn2c(=O)c(S(=O)(=O)Nc3ccc(OC)c(Cl)c3)c(C)nc2s1,i,.,.,.,i,.
CC(=O)Nc1ccc(S(=O)(=O)Nc2cccc(-c3csc(C)n3)c2)cc1,i,17.7%,?,-1.3%,i,-26.8%
O=C1CN(C(=O)COC(=O)c2ccccc2O)c2ccccc2N1,i,-1.6%,18.2%,-3.3%,i,?
Cc1ccc(S(=O)(=O)/N=C(\N)Nc2nc(C)c3ccccc3n2)cc1,i,-78.8%,9.3%,?,9.2µM*,0.5%
COc1ccc2c(c1)c(CC(=O)NCc1cc([N+](=O)[O-])ccc1O)c(C)n2C(=O)c1ccc(Cl)cc1,?,-2.3%,-27.2%,23.1µM*,?,?
